Most compounds without a hit are left out; they make up all but 4.8% or so of the library.
DAX1 inh-1 – inhibits human nuclear receptor DAX1; 340,000 compounds, 0.99% hits; HEK293 Gal4-DAX1 luciferase reporter, luminescence; AID 504766; inhibition, % at 6.75 µM; P51843;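 active means inhibition above the mean over all tested compounds plus 3 SD, cut at about 4.2% in these data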;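 further: 0% = DAX1-transfected cells with DMSO and 100% = empty-vector control cells with DMSO; inhibition shows as a rise in luminescence from relieved DAX1 repression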
hcDAF12 agonist – H. contortus DAF-12 activation, primary screen; 370,000 compounds, 1.4% hits; AID 652067; HEK293 hcDAF-12 lit1-tk-luc reporter, luminescence; 0% DMSO, 100% Δ7-dafachronic acid; activation, % at 6.8 µM;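 active means activation above the mean of all tested compounds plus 3 SD, cut at about 5.5% in these data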;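 further: 100% = response to 3 µM Δ7-dafachronic acid high control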
DAX1 inh-2 – blocks DAX1 repression of SF-1 activated StAR promoter; AID 652010; HEK293T StAR-luciferase reporter, SF-1/DAX-1 repression relief; 370,000 compounds, 1.1% hits; inhibition, % at 6.8 µM;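 active means inhibition above the mean over all tested compounds plus 3 SD, cut at about 3.6% in these data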;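 further: 0% = DAX-1 cells with DMSO and 100% = cells lacking DAX-1 with DMSO; higher inhibition means more luminescence from relief of DAX-1 repression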
ssDAF12 agonist – activates DAF-12 receptor from parasite S. stercoralis; HEK293 ssDAF-12/GRIP1 lit1-tk-luc reporter, luminescence; % of 3 µM dafachronic acid response; activation, % at 6.8 µM; 370,000 compounds, 1% hits; AID 652126;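 active means activation above the mean over all tested compounds plus 3 SD, cut at about 0.9% in these data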;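 further: 0% = DMSO-only wells and 100% = 3 µM delta7-dafachronic acid wells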
hgDAF12 agonist – activates the H. glycines DAF-12 receptor ligand-binding domain; HEK293 GAL4-hgDAF12 UAS-luciferase reporter, agonist luminescence; normalized to butyrate control; activation, % at 6.8 µM; 370,000 compounds, 1.8% hits; AID 687014;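 active means activation above a cutoff set at the mean of all screened compounds plus 3 SD, cut at about 10% in these data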;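 further: 0% = DMSO wells and 100% = sodium butyrate wells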
SMARCA2 act – SMARCA2 function activation, primary screen | MG213 cells, MMTV-luciferase reporter, dexamethasone, overnight | activation, % at 9.1 µM | 370,000 compounds, 1% hits | AID 652017; in the data active means activation above about 7.8%;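 further: 0% = vehicle wells and 100% = reference activator wells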
SMARCA2 act conf – SMARCA2 activation, confirmation screen; activation, % at 9.1 µM; 3,500 compounds, 30% hits; AID 652260; shares compounds with SMARCA2 act; MG213 cells, MMTV-luciferase with dexamethasone, luminescence, overnight; MG213 cells expressing E1A, Rb sequestered; DMSO wells 0%, reference activator 100%;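 active means activation above its plate's cutoff, the mean activation of tested wells plus 3 SD, cut at about 7.9% in these data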
VP16 Luc act – GAL4-VP16 reporter activation counter-screen. HEK293 GAL4-VP16 pG5luc reporter, luciferase luminescence; scaled: DMSO wells 0%, SAHA wells 100%. AID 686939. 3,500 compounds, 41% hits. shares compounds with SMARCA2 act. activation, % at 9.1 µM;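 active means activation above the solvent-only control well mean plus 3 SD, averaged across control plates, cut at about 5.2% in these data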
LXR ag – LXR-beta agonism as hcDAF-12 counter-screen. shares compounds with hcDAF12 agonist. 3,400 tested, under 10 active. HEK293 Gal4-LXR tk-luc reporter, luminescence, 24 h; normalized: DMSO 0%, positive control 100%. activation, % at 6.8 µM;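 active means mean percent activation of the reporter above a cutoff set as the average over tested compounds plus their standard deviation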
Target sequence (P55055 whole entry, looked up, the tested form may be a part): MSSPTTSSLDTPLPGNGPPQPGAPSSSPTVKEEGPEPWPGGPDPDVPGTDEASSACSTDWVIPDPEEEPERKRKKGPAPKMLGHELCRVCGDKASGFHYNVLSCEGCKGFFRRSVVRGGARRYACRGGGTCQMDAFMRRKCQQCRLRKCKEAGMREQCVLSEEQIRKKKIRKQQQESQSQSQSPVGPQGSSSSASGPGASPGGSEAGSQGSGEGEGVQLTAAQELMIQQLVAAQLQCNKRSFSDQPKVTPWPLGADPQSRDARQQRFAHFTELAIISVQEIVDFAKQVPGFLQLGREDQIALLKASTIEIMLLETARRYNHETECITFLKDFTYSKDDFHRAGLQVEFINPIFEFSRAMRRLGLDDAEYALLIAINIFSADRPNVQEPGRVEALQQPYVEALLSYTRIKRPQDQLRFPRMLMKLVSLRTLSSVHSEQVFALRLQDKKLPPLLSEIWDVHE
hcDAF12 ag – hcDAF-12 agonism, confirmation assay; 3,400 compounds, 61% hits; HEK293 hcDAF-12 lit1-tk-luc reporter, luminescence; % of Δ7-dafachronic acid response; shares compounds with hcDAF12 agonist; activation, % at 6.8 µM; AID 743032;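 active means mean activation across triplicate tests above the threshold derived from the earlier primary screen, cut at about 5.5% in these data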;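 further: 0% = DMSO only wells and 100% = 3 µM Δ7-dafachronic acid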
hgDAF12 conf – hgDAF-12 agonism, confirmation assay. shares compounds with hgDAF12 agonist. HEK293 GAL4-hgDAF12 luciferase reporter, agonist mode; percent of butyrate response. activation, % at 6.8 µM. 3,300 compounds, 80% hits. AID 743050;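 active means mean activation over triplicate wells above the hit cutoff derived from the earlier primary screen, cut at about 11% in these data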;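 further: 0% = DMSO low control and 100% = 2 mM sodium butyrate high control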
LXR ag 2 – LXR-beta agonism as DAF-12 counter-screen; 3,300 tested, under 10 active; shares compounds with hgDAF12 agonist; HEK293 Gal4-LXR luciferase reporter, 24 h; AID 743051; activation, % at 6.8 µM;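 active means mean activation of the triplicate above a set limit carried over from the primary screen, none filed active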
* hit, by the source's call; / = no result shown.

SMILES	DAX1 inh-1	hcDAF12 agonist	DAX1 inh-2	ssDAF12 agonist	hgDAF12 agonist	SMARCA2 act	SMARCA2 act conf	VP16 Luc act	hgDAF12 conf	LXR ag 2	others
COC(=O)C[C@@H]1CC[C@H]2[C@H](COc3ccc(NC(=O)Nc4ccc(Cl)cc4)cc3C(=O)N2C)O1	/	-3	-1	-1	-1	-3	/	/	/	/
O=C(OCC(=O)N1CCN(c2ccccc2)CC1)c1cccc([N+](=O)[O-])c1	-1	-1	0	-1	0	-2	/	/	/	/
CCOc1ccc(NC(=O)Nc2cc(-c3ccccc3)sc2C(=O)OC)cc1	1	4	0	-1	0	2	/	/	/	/
NC(=O)c1cccnc1Nc1cccc([N+](=O)[O-])c1	4.3*	3	3	0	14*	13*	7.8*	8.6*	9	0
Cc1ccc(N2Cc3ccccc3OC(C)C2=O)cc1 (configuration not stated)	0	1	1	-2	0	4	/	/	/	/
CC(C)(C)c1ccc(-c2cn(C[C@H](Cc3ccccc3)n3c(=O)c4ccccc4n3Cc3ccno3)nn2)cc1	/	-2	-2	-2	1	-3	/	/	/	/
CC1(C(=O)NS(=O)(=O)Cc2ccccc2C(F)(F)F)CCN1C(=O)Cc1ccccc1 (configuration not stated)	/	0	1	-2	-1	-1	/	/	/	/
COc1cccc(C(=O)NCCSc2ccc(F)cc2)c1	0	3	3	0	14*	16*	12*	10.0*	12*	0
COc1cc(/C=N/N(C)c2ccccc2)ccc1O	3	7.5*	3	0	17*	9.3*	4	9.9*	18*	1	LXR ag=2;hcDAF12 ag=8.2*
Cn1nnnc1SCC(=O)Nc1nc2c(s1)CCCC2	1	6.4*	3.7*	0	13*	11*	6	9.0*	16*	1
COc1ccc(C(CC(=O)Nc2nccs2)n2cccc2)cc1 (configuration not stated)	3	3	2	0.9*	16*	8.1*	5	10.0*	16*	1
O=[N+]([O-])c1ccc2nc(N3CCCC3)sc2c1	1	3	0	0	7	1	/	/	/	/
COc1cccc(-c2nnc(-c3ccc(C(F)(F)F)cc3)o2)c1	2	0	1	0	2	1	/	/	/	/
CC(C)(C)OC(=O)N1CCC2CCN(S(C)(=O)=O)CC21 (configuration not stated)	/	0	-1	-1	2	1	/	/	/	/
CN(C(=O)COC(=O)c1ccc2c(c1)OCO2)C1CCCCC1	2	1	1	-1	13*	9.9*	6	3	7	0
O=C(/C=C/c1cccc(F)c1)OCC(=O)N1CCCc2ccccc21	0	1	2	-1	2	0	/	/	/	/
C[C@@H]1OC(C2CCCCC2)N(C)[C@H]2C[C@H]3c4cc(N5CCOCC5)ccc4CCN3C[C@@H]12 (some centres not stated)	/	1	1	-2	4	-2	/	/	/	/
O=S(=O)(Nc1ccc2c(c1)oc1ccccc12)N1CCCC1	-1	-1	0	-1	1	1	/	/	/	/
COCCN(CCOC)C(=O)[C@@H](Cc1ccccc1)NC(=O)[C@H]1O[C@@H](n2ccc(N)nc2=O)[C@H](O)[C@@H]1O	/	-2	0	-1	2	0	/	/	/	/
O=C(NN/C(=N/S(=O)(=O)c1ccc(Cl)cc1)c1ccccc1)c1cccc(Cl)c1	1	8.8*	2	1.2*	16*	10.0*	10*	12*	18*	1	LXR ag=1;hcDAF12 ag=7.6*
N/C(=N\OC(=O)c1cccc2ccccc12)c1ccccn1	1	15*	2	3.5*	14*	11*	11*	10*	11*	1	LXR ag=1;hcDAF12 ag=14*
c1ccc(CSc2ccc(-c3ccco3)nn2)cc1	1	1	2	0	15*	10*	8.3*	8.5*	15*	1
O=C(O[C@H]1CC[C@@]23CCCN2C(=O)CCC[C@H]3C1)N1CCCC1	/	1	/	-1	0	/	/	/	/	/
Nc1nnc(-c2ccc(Cl)cc2Cl)s1	1	2	1	-1	15*	12*	6	8.2*	10	0
O=C(NC1CCCCCC1)c1cc2ccccc2oc1=O	1	7.5*	4.0*	0.9*	13*	8.9*	6	12*	16*	1	LXR ag=1;hcDAF12 ag=3
SMILES	DAX1 inh-1	hcDAF12 agonist	DAX1 inh-2	ssDAF12 agonist	hgDAF12 agonist	SMARCA2 act	SMARCA2 act conf	VP16 Luc act	hgDAF12 conf	LXR ag 2	others
O=C(c1ccccc1Oc1ccccc1)N1CCC(Oc2cccnc2)CC1	/	-2	-1	0	0	-2	/	/	/	/
COc1cccc(Nc2nc(-c3cccnc3)cs2)c1	4.4*	13*	2	1.7*	14*	11*	13*	6.6*	17*	1	LXR ag=1;hcDAF12 ag=8.2*
CCCCNS(=O)(=O)CC1NCCc2ccccc21 (configuration not stated)	/	0	-2	-1	2	-2	/	/	/	/
Oc1ccc(-c2cnc(-c3ccc(O)cc3)nc2)cc1	-2	6.9*	3	1.2*	17*	13*	12*	11*	17*	1	LXR ag=3;hcDAF12 ag=8.7*
COc1ccc2c(CC(=O)Nc3ncc(C)s3)coc2c1	2	4	2	0	18*	29*	42*	4	18*	1
O=C(Nc1ccc(Br)cn1)c1ccc2ccccc2c1	2	4	2	1.6*	14*	9.3*	12*	14*	19*	1
